# Screening results (PubChem)
# PTHR1 agonist – agonists of human PTHR1 parathyroid hormone receptor. Q03431. HEK293 GP2 PTHR1 cells, GloSensor cAMP luminescence, 1 h. Potency, µM (doses to about 115 µM), most hits filed as activators. 410,000 compounds, 0.075% hits; also: nearly all actives have a fitted effect of over 55% in size
#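 HEK-293-derived GP2 cells expressing PTHR1 and a GloSensor cAMP reporter, 3,000/well, plated overnight, given luciferin plus IBMX (each 0.5 mM as added) for 1 h at 37 °C, then compound for 1 h at 37 °C. Luminescence was read after 15 min at room temperature.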
# Glioma ERSR ind – ER stress response induction in glioma; Potency, µM, actives largely listed as activators; U87-MG GRP78 promoter luciferase reporter, 16 h; 420,000 compounds, 0.02% hits; AID 602332; also: series mostly up to about 76 µM; nearly all actives have a fitted effect of over 35% in size
#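 Stably transfected U87-MG human glioma cells carrying a GRP78-based luminescent sensor were seeded at 1000 cells/well, pin-dosed with compounds and incubated 16 h. Luciferase reagent was then added, and end-point luminescence was read after 10 min at room temperature.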
# 12-LOX inh – ALOX12 (human) lipoxygenase inhibition | purified 12hLO, xylenol orange hydroperoxide absorbance | P18054 | AID 1671190 | 580,000 compounds, 1.1% hits | Potency, µM (doses to about 108 µM), usual class: inhibitors
# Target sequence (P18054 whole entry, looked up): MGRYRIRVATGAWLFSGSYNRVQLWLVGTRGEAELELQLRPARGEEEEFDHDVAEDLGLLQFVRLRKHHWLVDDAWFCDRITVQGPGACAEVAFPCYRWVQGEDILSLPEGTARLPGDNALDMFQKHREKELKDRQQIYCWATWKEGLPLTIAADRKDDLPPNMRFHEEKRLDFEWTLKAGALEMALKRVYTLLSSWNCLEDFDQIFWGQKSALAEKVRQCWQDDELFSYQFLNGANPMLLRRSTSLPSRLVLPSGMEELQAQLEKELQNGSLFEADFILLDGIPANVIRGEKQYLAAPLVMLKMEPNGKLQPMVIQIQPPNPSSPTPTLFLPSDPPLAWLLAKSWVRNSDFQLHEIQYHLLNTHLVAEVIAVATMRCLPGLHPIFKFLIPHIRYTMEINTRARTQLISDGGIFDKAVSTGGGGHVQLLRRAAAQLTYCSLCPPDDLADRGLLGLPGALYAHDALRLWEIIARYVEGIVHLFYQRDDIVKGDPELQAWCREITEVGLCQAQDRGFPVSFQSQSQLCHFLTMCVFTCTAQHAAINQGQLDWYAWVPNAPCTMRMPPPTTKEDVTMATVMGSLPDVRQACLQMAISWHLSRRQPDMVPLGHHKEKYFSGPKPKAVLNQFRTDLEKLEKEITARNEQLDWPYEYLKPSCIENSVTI
#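 Purified human 12hLO at 150 nM in 25 mM Hepes, 0.01% Triton X-100, pH 7.0, preincubated 15 min at room temperature with compound. Reaction started with 40 uM arachidonic acid, 30 min at room temperature. Hydroperoxide measured by Fe-xylenol orange, 573/405 nm absorbance ratio.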
# GLP-1R agonist – GLP-1 receptor (human) agonism. Potency, µM (titrated, usually from 45.6 µM), hits mostly activators. 380,000 compounds, 0.007% hits. P43220. HEK293 GLP-1R CRE-luciferase, luminescence, 4-6 h; cells express a hypersensitive GLP-1R form
# GLS inhibitor – glutaminase GLS (human) inhibition. GLS enzymatic activity, qHTS titration. AID 624170. Potency, µM (top dose mostly 45.5 µM), actives largely listed as inhibitors. 410,000 compounds, 0.21% hits
#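 Enzyme dispensed in phosphate buffer (45 mM, pH 8.2, 0.02% Tween-20), compounds pinned in, then 1 mM L-glutamine solution and the glutamate oxidase–HRP–Amplex Red mix added; fluorescence read immediately and again after 30 min at room temperature.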
# GLP1R inv ag – GLP-1 receptor (human) inverse agonism. HEK293 GLP-1R CRE-luciferase, luminescence, 24 h; GLP-1R form is constitutively active. 410,000 compounds, 1.6% hits. Potency, µM (top dose mostly 38.3 µM), most hits filed as inhibitors. P43220; also: nearly all actives have a fitted effect of over 55% in size
#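 Luminescence readout: a drop in cAMP-driven luciferase signal flags inverse agonism at a constitutively active GLP-1R stably expressed in HEK293. Compound exposure lasted 24 hr at 37 deg C, 5% CO2.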
# Numbers stand for hits; n = inactive; u = inconclusive; x = no result shown; [ ] = remark or other dose. Only some compounds are listed: those with a hit (about 2.3% of all), similar ones and a draw of the others. Calls follow the shape of the dose curve; as a rule, active = well fitted curve in the direction sought with a large enough effect; inconclusive = small, poorly fitted or top-dose-only effect, or another doubt; inactive = no such curve, though single readings can be large; an effect the other way counts as inactive or inconclusive.
SMILES,PTHR1 agonist,Glioma ERSR ind,12-LOX inh,GLP-1R agonist,GLS inhibitor,GLP1R inv ag
COc1ccc(CNC(=S)N/N=C/c2ccc(OC)c(OC)c2)cc1,n,n,n,n,n,n
CCNC(=S)NS(=O)(=O)c1ccc(CC)cc1,n,n,6.31µM,n,n,n
Cc1ccccc1C(=O)NNc1ncnc2c1cnn2C,n,n,n,n,n,n[0.307 µM]
CSc1nc2ccccc2c(=O)n1CC(=O)c1ccccc1,x,x,n,x,x,x
NC(N)=N/N=C(\N=Nc1ccccc1)c1ccc(Cl)cc1,n,n,u,n,n,10µM
CCOCCCNC(=O)/C(C#N)=C/c1ccc(Cl)c([N+](=O)[O-])c1,n,n,u,n,u,11.2µM
OC(c1cc(-c2cccc(Cl)c2)nc2ccccc12)C1CCCCN1 (stereo unspecified),n,n,35.5µM,n,n,1.41µM
CCOC(=O)c1ccc(NC(=O)c2c(NC(=O)CCC(=O)O)sc3c2CCCCC3)cc1,n,n,20µM,n,n,n
O=C(Cn1cc(/C=N/NC(=O)c2cccc3ccccc23)c2ccccc21)Nc1ccc(F)cc1,n,n,n,n,n,1.6µM
CCCC(CCC)C(=O)Nc1ccc2c(c1)N(C(=O)CN1CCN(C)CC1)c1ccccc1CC2,n,n,n,n,n,7.94µM
O=C(O)c1ccc(-c2ccc(Cl)cc2Cl)o1,n,n,u,n,n,n
COc1ccc(-c2cnc(C(N)=O)c(=O)[nH]2)cc1,n,n,6.3µM,n,n,n
CCCC1=Nc2cc(C(=O)NCCc3ccccc3)ccc2Sc2ccc(C)cc21,n,n,n,n,n,u
C=CCNC(=O)Nc1ccc(CC#N)cc1,x,x,n,x,x,x
Cc1ccc(CN2CCC[C@]3(N[C@H](c4ccccc4)[C@@H]4C(=O)N(C)C(=O)[C@@H]43)C2=O)cc1,n,n,u,n,n,n
COc1ccc(CNC(=S)N/N=C/c2ccc(O)c(OC)c2)cc1,n,n,32µM,n,n,u
Cc1cccc(NC(=S)Nc2ccccn2)c1,n,n,28µM,n,n,11µM
O=C1NCCC/C1=N\Nc1ccc(Br)cc1,n,n,u,n,n,u
Cc1nc2scc(-c3ccccc3)c2c(=O)n1N,n,n,n,n,n,n
O=c1[nH]c(=S)[nH]cc1Oc1ccc(Br)cc1Br,n,n,11.2µM,n,n,n
CCOc1ccc(-c2nc(N)ncc2Oc2ccc(OC)cc2)c(O)c1,n,n,16µM,u,n,n
COCCCNC(=S)N/N=C/c1ccc(OC)c(Br)c1,n,n,25µM,n,n,u
CCCCc1cc(=O)oc2cc(OC(C)C(=O)NCc3cccnc3)c(Cl)cc12 (stereo unspecified),x,x,n,x,x,x
O=C(/C=C/c1ccccc1O)c1ccc(Br)cc1,x,x,n,x,x,x
COCCNC(=S)N/N=C/c1c2ccccc2cc2ccccc12,n,n,40µM,n,n,u
SMILES,PTHR1 agonist,Glioma ERSR ind,12-LOX inh,GLP-1R agonist,GLS inhibitor,GLP1R inv ag
N#Cc1c(-c2ccc(Cl)cc2Cl)csc1N,x,x,20µM,x,x,x
CCc1ccc(OCC(=O)NC(NC(=S)Nc2ccc(C)cc2C)C(Cl)(Cl)Cl)cc1 (stereo unspecified),n,n,u,n,n,5.01µM
Cc1scc(C(=O)N/N=C/c2ccc(OCC(C)C)cc2)c1C,n,n,n,n,n,8.91µM
O=C(Nc1ccccc1-c1ccccc1)c1ccncc1,x,x,n,x,x,x
CN(C)C(=O)CO,x,x,n,x,x,x
CCc1ccc(C2C(C(=O)N3CCCCC3)=C(C)NC3=C2C(=O)CC(C)(C)C3)cc1 (stereo unspecified),x,x,n,x,x,x
CN(C)c1ccc(C=Nc2cccc(C(=O)c3ccccc3)c2)cc1,x,x,n,x,x,x
